The list is not random: actives were taken first. Their share in the collection is about 7.3%.
VACV Venus inh = vaccinia inhibition (Venus reporter). Potency, µM (top dose mostly 36.5 µM), inactives show at the highest dose activity change, negative = inhibition, hits mostly inhibitors. 0.46% of 330,000 active. Vaccinia virus Venus reporter expression, fluorescence. AID 720580; calls by dose curve; tested in A549 cells; further: potency means the concentration at half of the fitted maximal effect; nearly all actives have a fitted effect of over 30% in size
FMDV antiviral = blocks foot and mouth disease virus | FMDV antiviral cell-based qHTS | Potency, µM (titrated, usually from 57.9 µM), inactives show at the top dose activity change, negative = inhibition, actives largely listed as inhibitors | 1.2% of 410,000 active | AID 1159524; calls by dose curve; tested in HEK293T cells; further: read-out not given here; potency means the concentration at half of the fitted maximal effect; nearly all actives have a fitted effect of over 45% in size
HCV inhibitor = inhibitors of hepatitis C virus infection; Huh7.5.1 HCVcc-Cre infection, luciferase reporter, 44 h; Potency, µM (top dose mostly 41.8 µM), inactives show at the top dose activity change, negative = inhibition, most hits filed as inhibitors; 3.4% of 340,000 active; AID 651820; active means well fitted inhibition curve with a large enough effect; inconclusive means small, poorly fitted or top-dose-only effect, or another doubt; inactive means no such curve, though single readings can be large or run the other way; further: potency means the concentration at half of the fitted maximal effect
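Reporter virus HCVcc-Cre (~0.5 moi) infects cells exposed to compound; seeding density 1,000 cells/well with 4 h settling beforehand. Luminescence, 15 sec read, taken 44 h post-infection following a 15 min RT substrate incubation.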
VACV mCherry inh = vaccinia inhibition (mCherry reporter); Vaccinia virus mCherry reporter infection, fluorescence; Potency, µM (series often up to 36.5 µM), for inactives: at the top dose activity change, negative = inhibition, most hits filed as inhibitors; 0.63% of 310,000 active; calls by dose curve; tested in A549 cells; further: potency means the concentration at half of the fitted maximal effect; nearly all actives have a fitted effect of over 35% in size
HCMV inh = blocks human cytomegalovirus replication; HFF cells, HCMV-luciferase reporter, 72 h; active compounds read low; activity change, negative = inhibition, % at 57.5 µM; 4.5% of 410,000 active; in the data active means activity change below about -60%; inconclusive means no clear call, values can overlap the other calls; inactive means above about -39%
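Human foreskin fibroblasts infected with luciferase-reporter HCMV at MOI 1 PFU/cell, compounds at two doses. Luciferase measured 72 h post infection; normalized to buffer-only basal and Salinomycin (10uM) controls.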
Active calls of the source: *; [ ] = another dose, or the depositor's remark. On the % scale 0 is the no-effect control and ±100 the full control effect.

How did CCCCC1Cc2[nH]c(=S)[nH]c(=O)c2C(c2cccc3ccccc23)O1 (configuration not stated) do in these assays?
VACV Venus inh: -4%; FMDV antiviral: -24%; VACV mCherry inh: 8%; HCMV inh: 6

What do the screens show for `O=C(Nc1cc(Sc2ccccn2)cc([N+](=O)[O-])c1)c1ccc([N+](=O)[O-])cc1`?
VACV Venus inh: inconclusive; FMDV antiviral: 22µM*; HCV inhibitor: inconclusive; VACV mCherry inh: -21%; HCMV inh: -29

What do the screens show for `COc1ccc(N2CCN(c3ncnc4onc(C)c34)CC2)cc1`?
VACV Venus inh: -18%[7.34 µM]; FMDV antiviral: inconclusive; VACV mCherry inh: -17%[7.34 µM]; HCMV inh: -69*

Results for O=C(NCC(c1cccnc1)N1CCc2ccccc2C1)c1ccc(F)c(F)c1 (configuration not stated) ?
VACV Venus inh: -24%; FMDV antiviral: -20%; VACV mCherry inh: -20%; HCMV inh: -3

Results for Cc1oc(-c2ccccc2Cl)nc1CN1CCCC1c1ccc(F)cc1 (configuration not stated) ?
FMDV antiviral: 0%; HCV inhibitor: -13%; HCMV inh: 16

What do the screens show for `CCN(CC)C(=O)c1ccc(NC(=O)c2cccc(S(=O)(=O)N3CCN(Cc4ccccc4)CC3)c2)cc1`?
VACV Venus inh: inconclusive; FMDV antiviral: inconclusive; HCV inhibitor: 6.3µM*; VACV mCherry inh: -18%; HCMV inh: -78*

What do the screens show for `CC1C(=O)N(Cc2ccccc2F)c2ccccc2N1C(=O)c1c(F)cccc1F` (configuration not stated)?
FMDV antiviral: 35µM*; HCV inhibitor: inconclusive; HCMV inh: inconclusive

What do the screens show for `CCC(O)CNC(=O)NC(=C(Cl)Cl)c1ccc(C)c(F)c1` (configuration not stated)?
FMDV antiviral: inconclusive; HCV inhibitor: 16µM*; HCMV inh: -81*

What do the screens show for `O=C(CC[C@H]1O[C@@H](n2cnc3c(NC(=O)c4ccccc4)ncnc32)[C@H](O)[C@@H]1O)NCC1CCCCC1`?
VACV Venus inh: 2%; FMDV antiviral: -14%; VACV mCherry inh: inactive; HCMV inh: -12

Results for COc1ccc(CCNc2ncnc3c2cnn3-c2cc(Cl)ccc2C)cc1 ?
VACV Venus inh: -26%; FMDV antiviral: 18µM*; VACV mCherry inh: -23%; HCMV inh: -61*

What do the screens show for `COc1cc(O)ccc1C(=O)CCc1ccc(O)cc1`?
VACV Venus inh: -9%; FMDV antiviral: 0%; HCV inhibitor: -16%; VACV mCherry inh: -9%; HCMV inh: -3

Results for CC(C)(C)C(=O)Nc1ccc(C(=O)CN2C(=O)NC3(CCOc4ccccc43)C2=O)cc1 (configuration not stated) ?
FMDV antiviral: 2%; HCV inhibitor: inconclusive; HCMV inh: 77

How did COc1ccc(N/N=C(\C=N\O)C(=O)c2ccc(OC)cc2)cc1 do in these assays?
VACV Venus inh: inconclusive; FMDV antiviral: -1%; HCV inhibitor: -16%; VACV mCherry inh: -23%; HCMV inh: -11

Results for COC(=O)c1cc2ccccc2c([N+](=O)[O-])c1O ?
VACV Venus inh: 0%; FMDV antiviral: -5%; HCV inhibitor: 9%; VACV mCherry inh: inactive; HCMV inh: -18

How did COc1cc(-c2cnc3c(NC=O)cc(-c4ccc(C)cc4)cn23)cc(OC)c1OC do in these assays?
VACV Venus inh: inconclusive; FMDV antiviral: 0%; VACV mCherry inh: inconclusive; HCMV inh: -76*

What do the screens show for `CCOC(=O)c1c(C)[nH]c(C(=O)N/N=C/c2cccc(OC)c2)c1C`?
VACV Venus inh: inconclusive; FMDV antiviral: 15%; HCV inhibitor: 22µM*; VACV mCherry inh: inconclusive; HCMV inh: -36

How did CCc1nnc(NC(=O)c2ccc(Cl)c(S(=O)(=O)N3CCc4ccccc43)c2)s1 do in these assays?
VACV Venus inh: -19%; FMDV antiviral: inconclusive; HCV inhibitor: -18%; HCMV inh: -36

What do the screens show for `CC(C)(C)C(=O)NC(=S)Nc1cccc(C(=O)O)c1`?
VACV Venus inh: -9%; FMDV antiviral: -3%; HCV inhibitor: -8%; VACV mCherry inh: -15%; HCMV inh: -3

Results for Cc1ccc(-c2nc(CN3C(=O)CN=C(c4ccccc4)c4cc(Cl)ccc43)c(C)o2)cc1 ?
VACV Venus inh: -11%; FMDV antiviral: -22%; VACV mCherry inh: -12%; HCMV inh: -5

How did CCNc1ccc(S(=O)(=O)N(C)C)cc1NCC(=O)Nc1ccc(F)c(Cl)c1 do in these assays?
VACV Venus inh: -21%; FMDV antiviral: 7%; HCV inhibitor: inconclusive; VACV mCherry inh: -16%; HCMV inh: -75*

Results for CCN(Cc1ccncc1)Cc1nc(Cc2ccccc2Cl)no1 ?
FMDV antiviral: inconclusive; HCV inhibitor: 11µM*; HCMV inh: -61*

What do the screens show for `COc1ccc(NS(=O)(=O)c2cccc(C(=O)NNC(=O)c3cc(C)oc3C)c2)cc1`?
VACV Venus inh: -12%; FMDV antiviral: -4%; HCV inhibitor: -7%; VACV mCherry inh: -13%; HCMV inh: -101*

How did NC(=S)N1OC[C@@H]2COc3ccc4ccccc4c3[C@@H]21 do in these assays?
VACV Venus inh: inconclusive; FMDV antiviral: -1%; HCV inhibitor: inconclusive; VACV mCherry inh: inconclusive; HCMV inh: -67*

Results for CC(Nc1nc(-c2ccccc2O)nc2ccccc12)c1ccccc1 (configuration not stated) ?
VACV Venus inh: -28%; FMDV antiviral: -3%; HCV inhibitor: inconclusive; VACV mCherry inh: -1%; HCMV inh: 15

What do the screens show for `Cc1cc(C)nc(/N=C(\N)Nc2ccc(OCCC(C)C)cc2)n1`?
VACV Venus inh: inconclusive; FMDV antiviral: 8.9µM*; HCV inhibitor: 10µM*; VACV mCherry inh: inconclusive; HCMV inh: inconclusive

What do the screens show for `Cc1noc2ncnc(N3CCCCC3)c12`?
FMDV antiviral: -37%; HCV inhibitor: -5%; HCMV inh: 2

Results for CCOc1cccc(-c2c(C(=O)N/N=C(\C)c3cccs3)nnn2-c2nonc2N)c1 ?
FMDV antiviral: -1%; HCV inhibitor: inconclusive; HCMV inh: inconclusive

Results for Cc1ccc2c(CC(=O)Nc3c(C(=O)c4ccc(F)cc4)oc4ccccc34)coc2c1C ?
VACV Venus inh: -13%; FMDV antiviral: -6%; VACV mCherry inh: inactive; HCMV inh: -31

What do the screens show for `CCOc1ccc(N(CC(=O)Nc2ccccc2OC)S(=O)(=O)c2ccccc2)cc1`?
FMDV antiviral: 2%; HCV inhibitor: inconclusive; HCMV inh: -87*

How did CCOC(=O)c1ccc(N2C(=O)c3n[nH]c(C)c3C2c2cccnc2)cc1 (configuration not stated) do in these assays?
VACV Venus inh: 2%; FMDV antiviral: -8%; HCV inhibitor: -15%; VACV mCherry inh: -3%; HCMV inh: 5

Results for Cc1c(CC(=O)NCCc2ccc(Cl)cc2)c(=O)oc2c(C)c3occ(C(C)(C)C)c3cc12 ?
VACV Venus inh: -12%; FMDV antiviral: -18%; VACV mCherry inh: -21%; HCMV inh: -68*

Assay outcomes: PubChem BioAssay, National Center for Advancing Translational Sciences (NCATS)
